Screens as filed in PubChem BioAssay.
Shown are actives, neighbours in structure and some others; about 10% of the full set was active somewhere.
GPT2 inhibitor: blocks human glutamate pyruvate transaminase 2; Q8TD30; Recombinant GPT2, coupled pyruvate oxidase/HRP Amplex Red fluorescence; Potency, µM (highest dose often 57.7 µM), actives largely listed as inhibitors; 100,000 tested, 0.25% active; note: nearly all actives have a fitted effect of over 60% in size
Target sequence (Q8TD30 whole entry, looked up): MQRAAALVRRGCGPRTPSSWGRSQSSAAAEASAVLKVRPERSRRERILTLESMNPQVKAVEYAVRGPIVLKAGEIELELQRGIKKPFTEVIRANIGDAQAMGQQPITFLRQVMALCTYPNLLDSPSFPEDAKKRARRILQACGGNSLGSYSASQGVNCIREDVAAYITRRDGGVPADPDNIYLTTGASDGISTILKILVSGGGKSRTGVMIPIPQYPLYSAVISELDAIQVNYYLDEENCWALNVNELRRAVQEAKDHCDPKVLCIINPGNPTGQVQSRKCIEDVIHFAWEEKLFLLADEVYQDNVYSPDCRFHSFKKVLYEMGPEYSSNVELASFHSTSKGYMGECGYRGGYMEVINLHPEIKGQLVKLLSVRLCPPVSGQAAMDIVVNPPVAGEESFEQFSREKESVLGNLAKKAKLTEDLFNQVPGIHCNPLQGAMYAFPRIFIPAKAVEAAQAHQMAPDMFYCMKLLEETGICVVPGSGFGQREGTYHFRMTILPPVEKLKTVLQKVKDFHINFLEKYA
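GPT2 10ng/uL, a-KG 250uM, L-Ala 2mM, HEPES pH7.5 + 0.0001% Tween; 30 min RT. Then Amplex mix (PO/HRP/ThPP), 30 min RT dark, fluorescence. AOA 50uM used as positive control.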
NPR1 antag: blocks ANP-stimulated signaling of human Npr1 receptor | HEK293 hNpr1 GloSensor cGMP, ANP-stimulated luminescence | Potency, µM (doses to about 46.3 µM), usual class: inhibitors | 76,000 tested, 1.6% active; calls by dose curve; note: nearly all actives have a fitted effect of over 60% in size
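HEK293 cells stably expressing human Npr1 and cGMP GloSensor pGS-40F, loaded 2 h with 2% GloSensor reagent, given compound 30 min at room temperature. Luminescence read before and 20 min after 0.1 nM hNppA.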
Luciferase inh: blocks purified firefly luciferase enzyme activity | P08659 | purified P. pyralis luciferase, luminescence, biochemical | Potency, µM (highest dose often 115 µM), hits mostly inhibitors | 76,000 tested, 2.5% active | AID 1347043; note: nearly all actives have a fitted effect of over 65% in size
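Biochemical qHTS: compound (6-point titration) added to 10uM D-luciferin plus 10uM ATP in Tris acetate pH 7.5 buffer with Mg, Tween-20 and BSA, then purified enzyme at 10nM; light output imaged.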
NIH3T3 tox: kills NIH 3T3 cells | Potency, µM (titrated, usually from 96.7 µM), usual class: inhibitors | AID 1345082 | NIH 3T3 viability, CellTiter-Glo ATP luminescence, 48-72 h | 94,000 tested, 4.3% active; note: nearly all actives have a fitted effect of over 55% in size
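Cytotoxicity is measured as loss of cellular ATP: NIH 3T3 cells (400/well) are exposed to compound for 48 or 72 hr at 37 °C, then CellTiter-Glo luminescence is imaged after 10 min at room temperature.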
HEK cytotox: kills HEK 293 cells | HEK 293 viability, ATP luminescence (CellTiter-Glo), 48-72 h | Potency, µM (top dose mostly 115 µM), usual class: inhibitors | 94,000 tested, 6.6% active; note: nearly all actives have a fitted effect of over 60% in size
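Cells seeded first (HEK 293, 250 cells/well), then compound added by pintool. Incubation ran 48 or 72 hr at 37 degree Celsius. CellTiter-Glo was added and luminescence imaged after 10 min at room temperature.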
NPR1 antag cnf: hNpr1 antagonism, confirmation assay. shares compounds with NPR1 antag. HEK293 hNpr1 cGMP GloSensor luminescence, ANP-stimulated. Potency, µM (doses to about 57.6 µM), actives largely listed as inhibitors. 1,400 tested, 76% active. AID 1347044; calls by dose curve; note: nearly all actives have a fitted effect of over 70% in size
NPR2 antag: hNpr2 antagonism, selectivity versus Npr1; shares compounds with NPR1 antag; HEK293 hNpr2 GloSensor cGMP luminescence, CNP-stimulated; Potency, µM (doses to about 57.6 µM), actives largely listed as inhibitors; 1,400 tested, 67% active; AID 1347046; calls by dose curve; note: nearly all actives have a fitted effect of over 70% in size
FLuc inh counter: inhibits firefly luciferase, false Npr1 antagonist flag; purified FLuc enzyme, luminescence, Km substrate; AID 1347047; 1,400 tested, 0.7% active; Potency, µM (titrated, usually from 57.6 µM), most hits filed as inhibitors; shares compounds with NPR1 antag; note: series mostly up to about 58 µM
GloSensor ctrl: control cell line activity, Npr1 antagonist counter-screen; shares compounds with NPR1 antag; HEK293 GloSensor cGMP, SNP-stimulated, luminescence; Potency, µM (doses to about 57.6 µM), most hits filed as inhibitors; 1,400 tested, 69% active; AID 1347051; calls by dose curve; note: nearly all actives have a fitted effect of over 70% in size
A number is an active result; 0 = inactive; ? = inconclusive; - = not tested or not shown; [ ] = remark or other dose. Unless noted, calls come from the whole dose curve; as a rule, active = well fitted curve in the direction sought with a large enough effect; inconclusive = small, poorly fitted or top-dose-only effect, or another doubt; inactive = no such curve, though single readings can be large; an effect the other way counts as inactive or inconclusive.

SMILES | GPT2 inhibitor | NPR1 antag | Luciferase inh | NIH3T3 tox | HEK cytotox | NPR1 antag cnf | NPR2 antag | FLuc inh counter | GloSensor ctrl
F[C@@H]1CN(Cc2ccc(C(F)(F)F)cc2)C[C@@H]1OCc1nc2ccccc2[nH]1 | ? | 28µM | 0 | ? | 79µM | 40µM | 40µM | 0 | 40µM
O=C(NCc1ccc(Cl)cc1)C1CN(C2CCCC2)C(=O)N1 (centres undefined) | 0 | - | - | 0 | 0 | - | - | - | -
Cc1ccc(CN2CCc3oc(C)c(C(=O)NC4CCCC4)c3C2)cc1 | 0 | 0 | 0 | 0 | ? | - | - | - | -
Cc1nc(C)c(CC(=O)N2CCCC(C)(Cc3ccc4c(c3)OCO4)C2)s1 (centres undefined) | 0 | 14µM | 0 | 0 | 28µM | 19µM | 22µM | 0 | 17µM
O=C(NCc1ccccc1Cl)C1CCc2nnc(C3CC3)n21 (centres undefined) | 0 | - | - | 0 | 0 | - | - | - | -
O=C(CC1CCCCC1)N1CCC(n2cc(-c3nc(-c4ccccc4)no3)nn2)CC1 | 0 | 11.2µM | 0 | ? | 28.2µM | 24.3µM | 21.7µM | 0 | 21.7µM
O=C(NCC(F)(F)F)c1nc2sccn2c1-c1cccnc1 | 0 | - | - | ? | 0 | - | - | - | -
O=[S+]([O-])(Nc1ccccc1)c1ccc2c(c1)OCCN(Cc1cccnc1)C2 | 0 | 22µM | 0 | ? | ? | 40µM | ? | 0 | 40µM
O=C(NCCc1ccccc1F)C1CCN(c2ccnc3ccnn23)CC1 | 0 | - | - | ? | ? | - | - | - | -
CCc1noc(CC2CCOC3(CCN(S(=O)(=O)c4cccc(Cl)c4)CC3)C2)n1 (centres undefined) | 0 | 10µM | 0 | ? | ? | 21.7µM | ? | 0 | 21.7µM
O=C(c1ccccc1)N1CC(Oc2ccc3c(c2)OCO3)C1 | 0 | - | - | 0 | ? | - | - | - | -
COc1cc(NC(=O)Cn2c(N(C)Cc3ccccc3)nc(C)cc2=O)cc(OC)c1 | 0 | 7.9µM | 0 | ? | 16µM | 11µM | 12µM | 0 | 6.9µM
COc1ccc(C2(C(=O)N3CC(CO)C4(CCNCC4)C3)CC2)cc1 (centres undefined) | 0 | - | - | 0 | 0 | - | - | - | -
CCN(CC)C(=O)N1CCCC(Cc2ncc(C)n2Cc2ccc(F)cc2)C1 (centres undefined) | 0 | 0 | 0 | ? | ? | - | - | - | -
COc1ccccc1-c1[nH]ncc1CN1CCCN(S(=O)(=O)c2ccccc2)CCC(=O)NCC1 | 0 | 0 | 0 | 0 | ? | - | - | - | -
O=C(NCc1ccccc1)c1ccccc1OC1CN(Cc2ccsc2)C1 | 0 | 0 | 0 | 28µM | ? | ? | 0 | 0 | 0
CCN1c2cc(C(=O)Nc3ccc(Br)cc3)ccc2C(=O)N2CCCC21 (centres undefined) | 0 | 0 | 0 | 0 | 0 | - | - | - | -
CCN1C(=O)CCN(Cc2cccc(OC)c2OC)CC12CCOCC2 | 0 | 0 | 0 | 0 | 0 | - | - | - | -
O=C(C1CCN(C(=O)C2CC2)C1)N1CCC(c2nc3ncccc3[nH]2)CC1 (centres undefined) | 0 | - | - | 0 | 0 | - | - | - | -
O=C(Nc1ccc(F)cc1F)c1cnc(-c2ccc(F)cc2)nc1-c1ccncc1 | 0 | 0 | 0 | 0 | 0 | - | - | - | -
COc1ccc(-c2cnc3[nH]cc(CC(=O)N4CCNC(=O)C4)c3c2)cc1 | 0 | 0 | 0 | ? | 0 | - | - | - | -
Cc1ccc(C(=O)N2CCC(N3CCCC(C(=O)N4CCCC4)C3)CC2)s1 (centres undefined) | 0 | 0 | 0 | 0 | 0 | - | - | - | -
COc1ccc(C(=O)N2CCN(c3cc(-c4ccc(F)cc4)[nH]n3)CC2)cc1 | 0 | ? | 0 | ? | ? | 22µM | 24µM | 0 | 27µM
COc1ccc(C(=O)NC2CCN(c3cc(-c4ccccc4)[nH]n3)C2)cc1F (centres undefined) | ? | 0 | 0 | ? | ? | - | - | - | -
CCc1ccc(NC(=O)c2cc3n(n2)CC(c2ccc(Cl)cc2)OC3)cc1 (centres undefined) | 0 | 11µM | 0 | ? | ? | 22µM | ? | 0 | ?
SMILES | GPT2 inhibitor | NPR1 antag | Luciferase inh | NIH3T3 tox | HEK cytotox | NPR1 antag cnf | NPR2 antag | FLuc inh counter | GloSensor ctrl
COc1ccc(-c2cc(N3CCCN(C(=O)c4cccc(Cl)c4)CC3)n[nH]2)cc1 | ? | ? | 0 | ? | ? | 24µM | 14µM | 0 | 0
O=C(NC1CCCCCC1)c1csc(N2CCN(c3ccccc3)CC2)n1 | 0 | ? | 0 | ? | ? | 24µM | ? | 0 | ?
FC(F)(F)c1cccc2c(N3CCOC(C(F)(F)F)C3)ccnc12 (centres undefined) | 0[11.5 µM] | 10µM | 0 | 0 | ? | 24.3µM | ? | 0 | 19.3µM
Cn1ncc2c(C(=O)N3CCCCC3)cc(-c3ccc(Cl)cc3Cl)nc21 | 0 | - | - | ? | ? | - | - | - | -
CCN(CC)C(=O)c1csc(N2CCN(c3cccc(Cl)c3)CC2)n1 | 0 | 16µM | 0 | ? | ? | 24µM | 22µM | 0 | 22µM
O=C(Cc1ccc(F)cc1)N1CCC2(CC1)CC(N(Cc1ccccc1)C1CC1)CCO2 (centres undefined) | 0 | ? | 0 | ? | ? | - | - | - | -
O=C(NCCc1ccccc1)C1CCc2nnc(-c3cccc(C(F)(F)F)c3)n21 (centres undefined) | 0 | - | - | ? | 0 | - | - | - | -
O=C(NCCc1ccccc1F)c1nc2cccnc2n(CCc2ccccc2)c1=O | 0 | - | - | ? | ? | - | - | - | -
O=C(C1CCCN1C(=O)Nc1ccccc1)N1CCC(c2ccccc2)CC1 (centres undefined) | 0 | - | - | 0 | 0 | - | - | - | -
CCc1ccc(CNC(=O)c2cc3n(n2)CC(c2ccc4c(c2)OCO4)OC3)cc1 (centres undefined) | ? | 0 | 0 | ? | ? | ? | 0 | 0 | ?
COCc1cc(=O)n(CC(=O)Nc2cccc(C(C)=O)c2)c(N2CCOCC2)n1 | 0 | 0 | 0 | 0 | 0 | - | - | - | -
CCN(CC)Cc1ccc2c(c1)CN(C(=O)Nc1ccc(OC)cc1)CCO2 | 0 | - | - | 0 | 0 | - | - | - | -
O=C(c1ccccc1)N1CCc2sc(C(=O)N3CCN(c4ccccc4)CC3)cc2C1 | 0 | 10µM | 0 | ? | ? | 22µM | 27µM | 0 | 22µM
CC(C)c1ccc(CN2CCc3ncc(C(=O)NCc4ccccc4)n3CC2)cc1 | 0 | 28µM | 0 | ? | 28µM | 25µM | 31µM | 0 | 22µM
CCCS(=O)(=O)N1CCc2c(c(CN3CCOCC3)nn2C)C1 | 0 | - | - | 0 | 0 | - | - | - | -
